40 compounds from ChEMBL document CHEMBL3433997, “St. Jude Leishmania screening dataset” (2016) can be followed below.

For this assay, the target named is Solute carrier family 2, facilitated glucose transporter member 1 (Homo sapiens) (UniProt P11166). The assay is described as follows: ST_JUDE_LEISH: Cytotoxicity at 2uM final concentration against transgenic Leishmania Mexicana promastigotes LmGLUT1 that are glucose transport deficient and complemented with the human glucose transporter GLUT1. Activity is measured by DNA content using SYBR green in vitro. It counts as functional.
Sequence of Solute carrier family 2, facilitated glucose transporter member 1 (Homo sapiens) (P11166 whole entry): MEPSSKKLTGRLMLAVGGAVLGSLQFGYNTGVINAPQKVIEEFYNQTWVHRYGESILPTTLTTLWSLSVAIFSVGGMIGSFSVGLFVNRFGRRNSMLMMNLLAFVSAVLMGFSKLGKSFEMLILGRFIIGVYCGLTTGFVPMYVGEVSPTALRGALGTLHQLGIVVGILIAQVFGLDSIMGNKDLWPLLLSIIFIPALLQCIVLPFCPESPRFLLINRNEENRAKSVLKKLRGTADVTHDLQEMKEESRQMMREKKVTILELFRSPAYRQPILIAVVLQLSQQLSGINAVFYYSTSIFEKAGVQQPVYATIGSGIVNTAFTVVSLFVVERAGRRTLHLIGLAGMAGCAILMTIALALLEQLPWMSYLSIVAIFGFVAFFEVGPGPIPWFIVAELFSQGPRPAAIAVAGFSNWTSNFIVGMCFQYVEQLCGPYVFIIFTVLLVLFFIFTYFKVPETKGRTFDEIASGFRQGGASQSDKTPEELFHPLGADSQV
Take `O=C(N/N=C/c1nc2ccccc2[nH]1)c1cccc([N+](=O)[O-])c1`: the inhibition (in general, the drop in the measured response relative to a control, in per cent) worked out at 2.46%.
As to `COc1ccccc1-c1sccc1C(=O)NC1(c2cc(Cl)cc(Cl)c2)CCCC1`, the inhibition is 1.22%.
For the compound `CN(C)c1nc2cc(-n3cnc4cc(-c5ccc(Cl)cc5)sc4c3=O)ccc2n1CCCN1CCCCC1`, the inhibition is 9.33%.
Turning to `CCCC(=O)Nc1ccc(Cl)c(NC(=O)COc2cc(C)ccc2C(C)C)c1`, the inhibition was found to be 9.77%.
In the case of `CCCCC(NCC)c1ccc(OCCOc2ccc(C(CCCC)NCC)cc2)cc1` (stereo not given), the inhibition turned out to be 81.2%.
Then `Cc1nc2c(Nc3nc(-c4ccncc4)cs3)ncnc2n1-c1ccccc1Cl`, with 45.1%; and `O=C(/C=C/c1ccc(Cl)c(Cl)c1)NCCCCCN1CCCC(C(=O)Nc2ccc(Cl)c(Cl)c2)C1` (stereo not given), with -0.31%; and `CN(C)CCNC(=O)c1ccc2c(c1)ncn2-c1cc(OCc2ccccc2C(F)(F)F)c(C(N)=O)s1.CN(C)CCNC(=O)c1ccc2ncn(-c3cc(OCc4ccccc4C(F)(F)F)c(C(N)=O)s3)c2c1`, with 2.32%.
With `CCCOc1ccc(-c2nonc2NC(=O)c2cccc(OC)c2)cc1OCCC`, the inhibition is 8.68%.
Regarding `N=C(NCCc1c[nH]c2ccccc12)NCc1ccccc1Cl`, the inhibition is -1.93%.
Take `CC(=O)Oc1c(Cl)c(C)nc(C)c1-c1ccc(Oc2ccc(OC(F)(F)F)cc2)cc1`: the inhibition stood at 3.62%.
Turning to `O=C(Nc1cccc(-c2nn3ccccc3c2-c2ccnc(Nc3ccc(C(=O)N4CCOCC4)cc3)n2)c1)c1c(F)cccc1F`, the inhibition turned out to be 23.1%.
Consider `Cc1nc(O)c2c(ccc3ccc(CN(C)c4ccc(C(=O)N[C@@H](CCC(=O)O)C(=O)O)cc4)cc32)n1`, for which the inhibition was -1.5%.
The result for `Cc1cc(C(F)(F)F)n2nc(C(=O)N(Cc3cncn3Cc3ccccc3F)CC3CC3)cc2n1` reads -1.46%; that for `Clc1ccccc1/C=C/c1cncnc1Nc1ccc2[nH]c(Cc3ccccc3)nc2c1`, 7.21%; that for `CN(Cc1cccc(O)c1)C1CCN(c2cc(NC(=O)c3cccc(F)c3)ccn2)CC1`, 0.01%.
For `Nc1nc(N)c2c(ccc3nn(Cc4ccccc4)cc32)n1`, the inhibition was -0.49%.
The result for `CCCCNC(=O)[C@H](CC1CCCCC1)NC(=O)c1ccc(O)c(-c2cccc(C(F)(F)F)c2)c1` reads 2.16%.
For `O=C(Nc1ccc(C(F)(F)F)cc1)c1ccc(NCCCN2CCCCCC2)c([N+](=O)[O-])c1`, the inhibition was determined as 5.54%.
For `O=C(NCc1ccco1)c1ccc(CN2CCN(C(c3ccccc3)c3ccccc3)CC2)cc1`, the inhibition was 7.85%.
The result for `CCc1c(C)nc(-n2nc(C)cc2NC(=O)CCc2ccccc2)[nH]c1=O` reads 0.86%; that for `Cc1[nH]cnc1CSCCNC(=N)NCCCCCCCCNC(=N)NCCSCc1nc[nH]c1C`, -1.07%; that for `COc1ccc(NC(=O)c2ccc(-c3cccc(OCc4ccccc4)c3)cc2)cc1N1CCN(C)CC1`, 1.72%.
The result for `CNC(=O)C(C)N(c1ccc(Cl)cc1)c1nc(C(C)(C)C)cs1` (stereo not given) reads -1.9%; that for `O=C(CCc1ccccc1)N[C@H](Cc1c[nH]c2ccccc12)C(=O)N1CCC(NCc2ccc3c(c2)Cc2ccccc2-3)CC1`, 7.69%; that for `COc1ccc(NC(=O)[C@H](Cc2ccccc2)Nc2nc(NCCN3CCCC3)ncc2C)cc1`, 1.71%.
On to `COc1ccc(CC(C)CON2C(N)=NC(N)=NC2(C)C)cc1` (stereo not given), for which the inhibition was determined as 4.07%.
`CC(C)(C)NCCN(Cc1ccc(-c2ccc(C(F)(F)F)cc2)cc1)C(=O)Cn1c(CCc2cccc(F)c2F)nc(=O)c2ccccc21`: the inhibition came out at 3%.
As to `Cc1cc([N+](=O)[O-])ccc1N1CCN(CCCCNC(=O)c2ccc(NC(=O)c3ccc(Cl)cc3)cc2)CC1`, the inhibition was determined as 4.75%.
With `CC(C)OC(=O)c1cccnc1SCC(=O)Nc1ccc(C(F)(F)F)cc1Cl`, the inhibition worked out at 1.58%.
With `Clc1cc(Cl)cc(Nc2ccnc(Nc3cc(Cl)cc(Cl)c3)n2)c1`, the inhibition was found to be 4.6%.
In the case of `CN(C)CC1CCCN1Cc1ccccc1-c1cnn(C)c(=O)c1Oc1ccc(F)cc1` (stereo not given), the inhibition is 5.23%.
The result for `Cc1cccc2nc(-c3cccc(-c4cccc(CNCc5ccc(S(C)(=O)=O)cc5)c4)c3)[nH]c12` reads 1.64%; that for `COc1ccc(-c2nc(NC(=O)Cc3coc4cc(OC)ccc34)sc2C)cc1`, -1.68%; that for `CS(=O)(=O)CCNCc1cccc(-c2cc3c(Nc4ccc(OCc5ccccc5)cc4)ncnc3cn2)c1`, 13.7%.
In the case of `CC(C)n1cc(CN2CCCC(C(=O)Nc3cccc(-c4cc5ccccc5[nH]4)c3)C2)cn1` (stereo not given), the inhibition was 2.2%.
Consider `Nc1nc(N)c2c(ccc3c2cnn3S(=O)(=O)N2CCCC2)n1`, for which the inhibition is -1.43%.
For `Cc1ccc(NC(=O)c2cnc(N3CCN(c4ccncc4)CC3)c(Cl)c2)cc1`, the inhibition is 42.8%.
Consider `C[C@H](Cc1ccc(OCCCCCCOc2ccc(C[C@@H](C)NC(=O)[C@H](O)c3cccc(Cl)c3)cc2)cc1)NC[C@H](O)c1cccc(Cl)c1`, for which the inhibition worked out at 7.21%.
In the case of `Cn1nc(-c2cccc(CNC3CCc4ccccc43)c2)c2cnc(NCCCN3CCCC3)nc21` (stereo not given), the inhibition stood at 29.9%.
